In PubChem BioAssay AID686978 (National Center for Advancing Translational Sciences (NCATS), 2013):
Hit rate of the full screen: of about 420,000 compounds, about 64,000 (15%) were called active. About 27% were inconclusive and are not listed. The call rests on the fitted dose curve; in most records, active means well fitted inhibition curve with a large enough effect; inconclusive means small, poorly fitted or top-dose-only effect; inactive means flat fitted curve, though single readings scatter. Not all results are given here. Entries that show only a call come without a potency.
Potency means the concentration at half of the fitted maximal effect.

Assay: qHTS for Inhibitors of human tyrosyl-DNA phosphodiesterase 1 (TDP1): qHTS in cells in absence of CPT; further: nearly all actives have a fitted effect of over 55% in size
Settings: DT40 Tdp1-/- hTDP1 cells, no CPT, ATP luminescence, 48 h; activity change, negative = growth inhibition: at 46.2 µM (top of the series)
Outline: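 Growth of hTDP1-complemented DT40 Tdp1-knockout cells is measured by ATP luminescence after at least 48 hr compound exposure at 37 °C, with DMSO substituting for the 20 nM CPT used in the parallel screen.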
In the case of `CCN(CCO)C(=S)Nc1cc(C(=O)OC)ccc1C(=O)OC`, the Potency is reported as “inactive”. For `CCOc1ccc(NC(=O)Cn2c(=O)n(CCCC(=O)NCc3ccc4c(c3)OCO4)c(=O)c3ccccc32)cc1`, the Potency was “inactive”. In the case of `CCc1cc(-c2nnc(SCC(=O)NC3CC3)n2C)cs1`, the Potency is reported as “inactive”. With `CCCCN(CC)CCCNC(=O)c1nn(C)c2c1CS(=O)(=O)c1ccccc1-2` the Potency was “inactive”. In the case of `COC(=O)[C@H](Cc1ccccc1)NC(=O)N1CC(C)OC(C)C1` (stereo partly drawn), the Potency is reported as “inactive”. For `Cc1cc(C)nc(NC(=O)C(C)N2C(=O)c3ccccc3C2=O)n1` (stereo not drawn), the Potency was “inactive”. For `Cc1ccc2nc(NCCCNC(=O)c3cnccn3)c(C#N)cc2c1`, the Potency was “inactive”. For `COC(=O)[C@@H]1C[C@@]2(O)[C@@H](O)[C@@H](O)[C@@H](O)C[C@H]2N1Cc1ccc(C)s1`, the Potency was “inactive”. For `O=S(=O)(NC1CC1)c1ccc(Cl)cc1`, the Potency was “inactive”. For `COc1ccc(-c2noc(CN(C)S(=O)(=O)c3ccc(C)cc3)n2)cc1`, the Potency was 18.4 µM (active). For `CCOC(=O)C(Cc1ccccc1)NC(=O)CCC(=O)c1ccc(OC)cc1` (stereo not drawn), the Potency was “inactive”. In the case of `COc1ccc2oc(C(=O)NCc3ccco3)c(C)c2c1`, the Potency is reported as “inactive”. In the case of `COc1cc(Cl)c(NC(=O)C(NS(=O)(=O)c2cccs2)C(C)C)c(OC)c1` (stereo not drawn), the Potency is reported as “inactive”. For `Cc1ccc(S(=O)(=O)N(CC(=O)NCCSC2CCCCC2)c2ccccc2F)cc1`, the Potency was 18.4 µM (active). For `COCCCNC(=O)CN1C(=O)CSc2ccc(S(=O)(=O)N3CCOCC3)cc21`, the Potency was “inactive”. With `COc1ccc(-c2csc(NC3OC(=O)c4ccccc43)n2)cc1` (stereo not drawn) the Potency was 6.51 µM (active). For `Cc1c(NC(=O)c2cc(-c3ccc(Cl)s3)nc3ccccc23)c(=O)n(-c2ccccc2)n1C`, the Potency was 16.4 µM (active). In the case of `CCOc1ccc(CCN2C(=O)c3cccnc3C2=O)cc1OCC`, the Potency is reported as “inactive”. With `O=C(COC(=O)c1ccc(S(=O)(=O)N2CCc3ccccc3C2)cc1)NC(=O)NCc1ccco1` the Potency was “inactive”. In the case of `CC1=C(C(=O)Nc2cc(C)ccn2)C(c2cnn(C)c2)C2=C(CC(c3ccccc3)CC2=O)N1` (stereo not drawn), the Potency is reported as “inactive”. For `O=C(CN1C(=O)NC2(CCOc3ccccc32)C1=O)NCc1ccc(F)cc1` (stereo not drawn), the Potency was “inactive”. For `COC(=O)c1ccc2nc(-c3ccc(OC)c(OC)c3)c(Cc3ccccc3)n2c1`, the Potency was 20.6 µM (active). For `O=C(O)c1c(Br)c(Br)c(Br)c(Br)c1C1c2ccc(O)cc2Oc2cc(O)ccc21`, the Potency was “inactive”. For `Cc1ccc(-c2nc3ccccn3c2Nc2c(C)cccc2C)o1`, the Potency was 18.4 µM (active). For `COc1ccc(CC(=O)Nc2nc3n(n2)C(c2ccccc2)CC(=O)N3)cc1OC` (stereo not drawn), the Potency was “inactive”. With `COc1ccc2oc(N)nc2c1` the Potency was “inactive”. In the case of `Cc1ccc2c(c1)N(CC(=O)NCCc1ccc(Cl)cc1)C(=O)c1cccnc1O2`, the Potency is reported as 1.16 µM (active). With `COc1ccc(CCNC(=O)c2ccc3c(c2)nc(C)n3-c2ccc(Br)cc2)cc1OC` the Potency was 20.6 µM (active). For `Cc1c(C(=O)N(C)CCc2cnn(C)c2)oc2c(F)cccc12`, the Potency was “inactive”. With `COc1cc(C(=O)NC2CCN(C)CC2)ccc1Nc1ncc2c(n1)N(C1CCC(O)CC1)CCC(=O)N2C` (stereo not drawn) the Potency was 16.4 µM (active). For `O=C(NCc1ccccn1)Nc1ccc(Cl)cc1`, the Potency was “inactive”. For `O=C(CNS(=O)(=O)c1ccc(Br)s1)N1CCN(C(=O)c2ccco2)CC1`, the Potency was “inactive”. With `CCOc1ccc2[nH]c(=O)c(CN(CCCO)C(C)=O)cc2c1` the Potency was “inactive”. In the case of `CN(C)c1ccc(/C=C/C(=O)c2ccc(C(C)(C)C)cc2)cc1[N+](=O)[O-]`, the Potency is reported as 23.1 µM (active). For `Cc1ccc(C)c(NC(=O)C2CC(=O)N(C(C)C)C2)c1` (stereo not drawn), the Potency was “inactive”. For `CC1CCCCN1S(=O)(=O)CCNC(=O)c1ccccc1` (stereo not drawn), the Potency was “inactive”. In the case of `COCCCN1C(=O)c2ccc(C(=O)Nc3ccc(OC)cc3OC)cc2C1=O`, the Potency is reported as “inactive”. In the case of `O=C(c1csnn1)N1CCC2(CCN(Cc3nccs3)CC2)CC1`, the Potency is reported as “inactive”. With `COc1ccc(S(=O)(=O)N2CCCC2CNC(=O)C(=O)NC2CC2)cc1` (stereo not drawn) the Potency was “inactive”. In the case of `CC(C)CNC(=O)COC(=O)/C=C/c1ccco1`, the Potency is reported as “inactive”. With `CCc1cccc(C)c1NS(=O)(=O)c1cc(Br)cnc1N` the Potency was 18.4 µM (active). For `COC(CNC(=O)c1ccc2c(c1)ncn2-c1cc(C)cc(C)c1)OC`, the Potency was “inactive”. In the case of `CCOc1ccc(Cn2c(SCCCCC#N)nc3c2c(=O)n(C)c(=O)n3C)cc1OCC`, the Potency is reported as “inactive”. For `Cc1ccc(-c2ccnc3nc(Sc4ncc(C(F)(F)F)cc4Cl)nn23)cc1`, the Potency was “inactive”. In the case of `Cc1sc2nc(CSCC(=O)Nc3c(Cl)cccc3Cl)[nH]c(=O)c2c1C`, the Potency is reported as 9.2 µM (active). With `CCOC(=O)N1CCN(CC(=O)c2ccc3c(c2)CCN3)CC1` the Potency was “inactive”. For `CC(=O)c1ccc(NS(=O)(=O)c2ccc(-c3cc(C)no3)s2)cc1`, the Potency was “inactive”. In the case of `COc1ccc2c(c1)c1ncn(Cc3ccccn3)c(=O)c1n2C`, the Potency is reported as “inactive”. For `Cc1ccc(NS(=O)(=O)c2cccs2)cc1S(=O)(=O)N1CCCCCC1`, the Potency was “inactive”. With `O=C(c1ncn2c1c(=O)[nH]c1ccccc12)N1CCc2ccccc2C1` the Potency was “inactive”. In the case of `CCCCNC(=O)CSc1nc2cc3c(cc2c(=O)n1CCCCCC(=O)NCc1ccc2c(c1)OCO2)OCO3`, the Potency is reported as “inactive”. In the case of `O=C(CCc1nnc2ccc(NCc3ccccc3Cl)nn12)NCC1CCN(C2CCCC2)C1` (stereo not drawn), the Potency is reported as “inactive”. In the case of `Cc1sc2ncn(CC(=O)NCCN(C)C)c(=O)c2c1S(=O)(=O)N1CCC(C)CC1`, the Potency is reported as “inactive”. For `COc1ccc(S(=O)(=O)Nc2ccc3c(c2)OCO3)cc1Cl`, the Potency was “inactive”. In the case of `CN(C)c1cc[n+](Cc2ccccc2)cc1`, the Potency is reported as 0.411 µM (active). For `O=C(CN1CCOCC1)Nc1ccc(NC(=O)CN2CCOCC2)c(Cl)c1`, the Potency was “inactive”. In the case of `O=C(Cc1cccc2ccccc12)NCCC1=CCCCC1`, the Potency is reported as 29.1 µM (active). With `Cc1ccc(NC(=O)C(=O)NCc2ccco2)c(C)c1` the Potency was “inactive”. With `CCOC(=O)N1CCC(NC(=O)c2ccc3nc(N4CCOCC4)sc3c2)CC1` the Potency was “inactive”. With `COc1cccc(NC(=O)C(C)Oc2ccccc2)c1` (stereo not drawn) the Potency was “inactive”. With `CC(CNC(=O)Cn1cnc2c(OCc3ccccc3)ncnc21)c1ccccc1` (stereo not drawn) the Potency was “inactive”. For `C=CCNc1nnc(C)c2ccccc12`, the Potency was “inactive”. In the case of `COc1ccc(OCC(O)CN(C)C(=O)C(C)Oc2ccccc2)cc1` (stereo not drawn), the Potency is reported as “inactive”. For `CN=C1S/C(=C\c2c(OC)cc(OC)cc2OC)C(=O)N1C`, the Potency was “inactive”. For `O=C(Nc1ccc(S(=O)(=O)N2CCCC2)cc1Cl)C1=COCCO1`, the Potency was “inactive”. For `C/C(=N\NC(=O)CNc1cccc2ccccc12)c1ccc(Br)s1`, the Potency was 8.2 µM (active). With `Cc1cc(-n2cnc(-c3cn(C)nc3C)n2)no1` the Potency was “inactive”. With `N#CC1(NC(=O)COC(=O)Cc2n[nH]c(=O)c3ccccc23)CCCCC1` the Potency was “inactive”. In the case of `Cc1cc(C)c(-c2c(O)c3ccccc3n(C)c2=O)c(C)c1`, the Potency is reported as “inactive”. For `Cc1ccccc1Nc1scc(-c2ccc(Br)cc2)[n+]1-c1ccccc1C`, the Potency was 29.1 µM (active). With `CCSc1ccccc1C(=O)NCc1ccc(OC)cc1` the Potency was “inactive”. In the case of `CCCCNC(=O)Cn1nc(C)c(S(=O)(=O)N2CCOCC2)c1C`, the Potency is reported as “inactive”. In the case of `Cc1cc(C(C)(C)C)cc(C)c1N`, the Potency is reported as “inactive”.
